Assay results published in PubChem BioAssay (NCI).
The panel holds about 83,000 compounds, 20% with a hit somewhere; the sample as a whole holds those more often.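 Step 1: grow cells in 96-well plates. Step 2: add test compound at a single concentration. Step 3: incubate 48 h. Step 4: record percent growth.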 Activity calls are given as the source filed them. The calls were made as follows: active = growth percent below 10; inactive = the rest.

Columns and labels:
Assay in all cases: NCI-60 one-dose screen, 48 h (100 = growth as untreated, 0 = no growth, -100 = all killed)
Conditions in all cases: 10 µM unless noted
NCI-H23 lung = system: NCI-H23 lung
NCI-H226 lung = system: NCI-H226 lung
NCI-H322M lung = system: NCI-H322M lung
HOP-62 NSCLC = system: HOP-62 NSCLC
NCI-H460 lung = system: NCI-H460 lung
HOP-92 NSCLC = system: HOP-92 NSCLC
NCI-H522 lung = system: NCI-H522 lung
A549/ATCC NSCLC = system: A549/ATCC NSCLC
786-0 renal = system: 786-0 renal
COLO 205 colon = system: COLO 205 colon

Measured: growth

N#CC1=C(N)Oc2c(sc3c(Br)cccc23)C1c1ccc(F)cc1 (stereo not given)
active: NCI-H460 lung 9.57% | NCI-H522 lung -6.79% | COLO 205 colon -35.7%
inactive: NCI-H23 lung 31.1% | NCI-H226 lung 36.6% | NCI-H322M lung 41.3% | HOP-62 NSCLC 26.3% | HOP-92 NSCLC 41% | A549/ATCC NSCLC 24.1% | 786-0 renal 12.2%

COC(=O)CCC(=O)C(=O)OC
inactive: NCI-H322M lung 10.2% [10 mM] | HOP-62 NSCLC 11.3% [10 mM] | A549/ATCC NSCLC 26% [10 mM] | COLO 205 colon 79.8% [10 mM]
active: NCI-H23 lung 0.491% [10 mM] | NCI-H226 lung -14.9% [10 mM] | NCI-H460 lung 7.63% [10 mM] | HOP-92 NSCLC -16% [10 mM] | NCI-H522 lung -63.9% [10 mM] | 786-0 renal 5.84% [10 mM]

CN1CCN(c2ccc(NC(=O)c3nc4ccc5[nH]ncc5c4c4c3CCCC4)cc2C(F)(F)F)CC1
inactive: NCI-H23 lung 90.2% | NCI-H226 lung 80% | NCI-H322M lung 86.3% | HOP-62 NSCLC 72.2% | HOP-92 NSCLC 49.2% | NCI-H522 lung 76.7% | A549/ATCC NSCLC 60.2% | 786-0 renal 34.3% | COLO 205 colon 59.3%
active: NCI-H460 lung -55.4%

O=C1C(Cl)=C(Oc2ccccc2)C(=O)c2ccccc21
inactive: NCI-H23 lung 85.9% | NCI-H226 lung 90.8% | NCI-H322M lung 83.1% | HOP-62 NSCLC 86% | NCI-H460 lung 94.4% | HOP-92 NSCLC 72.6% | A549/ATCC NSCLC 100% | 786-0 renal 94.1% | COLO 205 colon 32.3%
active: NCI-H522 lung -83.3%

CC1=Nc2cnc(Nc3ccc(OCCN4CCCC4)cc3)nc2Nc2ccccc21
inactive: NCI-H23 lung 80.4% | NCI-H226 lung 77.8% | NCI-H322M lung 44.6% | HOP-62 NSCLC 86.4% | NCI-H460 lung 64.2% | HOP-92 NSCLC 43.2% | NCI-H522 lung 73.9% | A549/ATCC NSCLC 86.5% | 786-0 renal 54% | COLO 205 colon 72.2%

C#COc1cccc(Nc2ncnc3ncc(NC(=O)CCl)cc23)c1
active: HOP-62 NSCLC -2.06% [6.25 µM] | NCI-H460 lung -5.59% [6.25 µM] | NCI-H522 lung -79.2% [6.25 µM] | 786-0 renal -69.6% [6.25 µM] | COLO 205 colon -46.9% [6.25 µM]
inactive: NCI-H23 lung 32.9% [6.25 µM] | NCI-H226 lung 43.8% [6.25 µM] | NCI-H322M lung 59.4% [6.25 µM] | HOP-92 NSCLC 59.5% [6.25 µM] | A549/ATCC NSCLC 23% [6.25 µM]

C/C(=N\NC(=O)c1ccccc1O)c1cccc(/C(C)=N/NC(=O)c2ccccc2O)n1
inactive: NCI-H23 lung 44.4% | NCI-H226 lung 50% | NCI-H322M lung 38.7% | HOP-62 NSCLC 30.3% | NCI-H460 lung 21.3% | HOP-92 NSCLC 43.5% | NCI-H522 lung 61.4% | A549/ATCC NSCLC 54.6% | 786-0 renal 33.6% | COLO 205 colon 35.2%

O=C1Nc2ccc(Br)cc2/C1=N/c1n[nH]c(=S)s1
inactive: NCI-H23 lung 93.3% | NCI-H226 lung 99.4% | NCI-H322M lung 107% | HOP-62 NSCLC 89% | NCI-H460 lung 106% | HOP-92 NSCLC 94.8% | NCI-H522 lung 93.4% | A549/ATCC NSCLC 98% | 786-0 renal 97.8% | COLO 205 colon 114%

CN1CCN(C(=O)OCc2ccc3c(Cl)cc(Cl)c(O)c3n2)CC1
inactive: NCI-H23 lung 59.6% | NCI-H226 lung 98.3% | NCI-H322M lung 60% | HOP-62 NSCLC 45.9% | NCI-H460 lung 66.8% | HOP-92 NSCLC 71.1% | NCI-H522 lung 79.6% | A549/ATCC NSCLC 62.5% | 786-0 renal 86.6% | COLO 205 colon 107%

O=C1/C(=C/c2ccc(Cl)cc2)COc2ccc(O)cc21
inactive: NCI-H23 lung 90.9% | NCI-H226 lung 98.8% | NCI-H322M lung 94.8% | HOP-62 NSCLC 102% | NCI-H460 lung 102% | HOP-92 NSCLC 95.9% | NCI-H522 lung 13.9% | A549/ATCC NSCLC 89% | 786-0 renal 64.2% | COLO 205 colon 78.2%

Cc1nc2sc(C(=O)Nc3cccc(Cl)c3C)c(N)c2cc1C(=O)c1ccccc1
active: NCI-H226 lung 5.27% | NCI-H460 lung 7.35% | NCI-H522 lung 5.64% | COLO 205 colon -36%
inactive: NCI-H23 lung 34.4% | NCI-H322M lung 49.8% | HOP-62 NSCLC 21.2% | HOP-92 NSCLC 41.6% | A549/ATCC NSCLC 19.9% | 786-0 renal 32.8%

CNc1nc(S(=O)c2ccc(C#N)cc2)nc2ccccc12 (stereo not given)
inactive: NCI-H23 lung 78.4% | NCI-H226 lung 81.1% | NCI-H322M lung 99.6% | HOP-62 NSCLC 98.5% | NCI-H460 lung 85.2% | HOP-92 NSCLC 75% | NCI-H522 lung 50.3% | A549/ATCC NSCLC 90.1% | 786-0 renal 97.5% | COLO 205 colon 91.6%

COc1ccc(-c2nc3c(c(-c4ccccc4)nn3-c3ccccc3)c(-c3ccc(N4CCN(C)CC4)cc3)c2C#N)cc1
inactive: NCI-H23 lung 98.6% | NCI-H226 lung 94.2% | NCI-H322M lung 97.5% | HOP-62 NSCLC 103% | NCI-H460 lung 101% | HOP-92 NSCLC 83.2% | NCI-H522 lung 94.4% | A549/ATCC NSCLC 89.3% | 786-0 renal 78.9% | COLO 205 colon 114%

CC(=O)OCc1nc(C#N)c(N(C)C)o1
inactive: NCI-H23 lung 102% | NCI-H226 lung 97.3% | NCI-H322M lung 99.8% | HOP-62 NSCLC 91.4% | NCI-H460 lung 103% | HOP-92 NSCLC 83% | NCI-H522 lung 90.3% | A549/ATCC NSCLC 92.5% | 786-0 renal 95% | COLO 205 colon 105%

CC(C)NC1CCC(Nc2ccnc3cc(Cl)ccc23)CC1 (stereo not given)
inactive: NCI-H23 lung 101% | NCI-H226 lung 83.6% | NCI-H322M lung 88.2% | HOP-62 NSCLC 78.1% | NCI-H460 lung 101% | HOP-92 NSCLC 46.8% | NCI-H522 lung 78.5% | A549/ATCC NSCLC 91.1% | 786-0 renal 90.4% | COLO 205 colon 69.3%

Clc1ccc(Nc2nnc(COc3ccccc3)c3ccccc23)cc1
active: NCI-H23 lung 4.18% | NCI-H226 lung 1.78% | NCI-H460 lung 3.1% | HOP-92 NSCLC -28% | NCI-H522 lung -17.4% | A549/ATCC NSCLC 4.64% | 786-0 renal 5.25% | COLO 205 colon -5.75%
inactive: NCI-H322M lung 21.2% | HOP-62 NSCLC 13.1%

O=C1/C(=C/c2ccc(F)cc2)COc2ccc(O)c(O)c21
inactive: NCI-H23 lung 44.3% | NCI-H226 lung 79.6% | NCI-H322M lung 39.9% | NCI-H460 lung 48.6% | A549/ATCC NSCLC 47.4% | COLO 205 colon 28%
active: HOP-62 NSCLC 8.74% | HOP-92 NSCLC 6.21% | NCI-H522 lung -65.1% | 786-0 renal -47.6%

CCC(C)N(c1ccc(Cl)cc1)c1nc(-c2ccc(Br)cc2)cs1 (stereo not given)
inactive: NCI-H23 lung 88.6% | NCI-H226 lung 93.1% | NCI-H322M lung 91.4% | HOP-62 NSCLC 90.9% | NCI-H460 lung 98% | HOP-92 NSCLC 94.4% | NCI-H522 lung 89.2% | A549/ATCC NSCLC 95.6% | 786-0 renal 96% | COLO 205 colon 112%

O=C1c2c(c3c4ccc(Br)cc4oc3c3[nH]c4ccccc4c23)C(=O)N1O
active: HOP-92 NSCLC -2.77% | NCI-H522 lung 6.86%
inactive: NCI-H23 lung 22.7% | NCI-H226 lung 61.7% | NCI-H322M lung 59.7% | HOP-62 NSCLC 29.3% | NCI-H460 lung 10.7% | A549/ATCC NSCLC 64.3% | 786-0 renal 84.8% | COLO 205 colon 42.7%

COc1cc(-c2cc(-c3cccs3)c(C#N)c(N3CCOCC3)n2)cc(OC)c1OC
inactive: NCI-H23 lung 101% | NCI-H226 lung 111% | NCI-H322M lung 100% | HOP-62 NSCLC 134% | NCI-H460 lung 11.1% | HOP-92 NSCLC 101% | NCI-H522 lung 80.3% | A549/ATCC NSCLC 83.6% | 786-0 renal 37.7% | COLO 205 colon 56.4%

Cc1cccc(N2CCN(CC(O)COc3ccc(Cl)cc3)CC2)c1 (stereo not given)
inactive: NCI-H23 lung 109% | NCI-H226 lung 105% | NCI-H322M lung 104% | HOP-62 NSCLC 100% | NCI-H460 lung 112% | HOP-92 NSCLC 88.1% | NCI-H522 lung 94.1% | A549/ATCC NSCLC 117% | 786-0 renal 98% | COLO 205 colon 98%

CS(=O)(=O)C1=CN(CCO)C(=O)N2CCCN=C12
inactive: NCI-H23 lung 95.7% | NCI-H226 lung 96.6% | NCI-H322M lung 93.1% | HOP-62 NSCLC 92.4% | NCI-H460 lung 102% | HOP-92 NSCLC 101% | NCI-H522 lung 94.8% | A549/ATCC NSCLC 98.7% | 786-0 renal 99.5% | COLO 205 colon 97.8%

CSc1nnc(-c2cnn3c2NC(c2ccccc2)C3)n1-c1ccc(C(F)(F)F)cc1 (stereo not given)
inactive: NCI-H23 lung 72.6% | NCI-H226 lung 73.5% | NCI-H322M lung 72.3% | HOP-62 NSCLC 61.1% | NCI-H460 lung 61.8% | HOP-92 NSCLC 64.3% | NCI-H522 lung 26.1% | A549/ATCC NSCLC 45.5% | 786-0 renal 66.1% | COLO 205 colon 63.9%

COc1cc(CNC(=O)CCCC/C=C/C(C)C)ccc1OCc1nnc(Nc2ccc([N+](=O)[O-])cc2)o1
inactive: NCI-H23 lung 54.9% | NCI-H226 lung 62.1% | NCI-H322M lung 57.6% | HOP-62 NSCLC 67.6% | NCI-H460 lung 33.5% | NCI-H522 lung 73% | A549/ATCC NSCLC 49% | 786-0 renal 22.2% | COLO 205 colon 70.9%
active: HOP-92 NSCLC -2.56%

C#Cc1cccc(Nc2ncnc3ccc(-c4cnc(N)nc4)cc23)c1
active: NCI-H322M lung -7.64%
inactive: NCI-H23 lung 50% | NCI-H226 lung 53.2% | HOP-62 NSCLC 28.4% | NCI-H460 lung 37.8% | HOP-92 NSCLC 15% | NCI-H522 lung 10.5% | A549/ATCC NSCLC 35.9% | 786-0 renal 36.3% | COLO 205 colon 52.6%

CSc1nc2sc3c(c2c(=O)n1-c1ccc([N+](=O)[O-])cc1)CCCCC3
inactive: NCI-H23 lung 90.8% | NCI-H226 lung 94% | NCI-H322M lung 88.8% | HOP-62 NSCLC 73.4% | NCI-H460 lung 74.7% | HOP-92 NSCLC 94.6% | NCI-H522 lung 81% | A549/ATCC NSCLC 81.1% | 786-0 renal 95.7% | COLO 205 colon 99%

CN(C)c1ccc(Nc2cc(-c3cccc(OC(F)(F)F)c3)nc3ccc(N4CCCC4)cc23)cc1
inactive: NCI-H23 lung 27.2% | NCI-H226 lung 103% | NCI-H322M lung 46.3% | HOP-62 NSCLC 61.3% | HOP-92 NSCLC 85.3% | NCI-H522 lung 87.7% | COLO 205 colon 70.6%
active: NCI-H460 lung -70.9% | A549/ATCC NSCLC -32.8% | 786-0 renal 2.11%
